Test results reported in PubChem BioAssay AID1445 (SRMLSC, 2008).
The whole screen tested about 220,000 compounds, of which about 910 (0.41%) were called active. Shown is part of a subset that was picked to be rich in actives. Results with a measured potency or affinity are listed apart. Values without a mark were called inactive.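 How the source made its calls: active means primary inhibition above the hit cutoff, then over 50% inhibition at one or more dose response concentrations (cut at about 23% in these data, passing the limit was not always enough); inconclusive means conflicting primary data, or primary hits not chosen for dose response; inactive means low primary inhibition, or under 50% at every dose.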

Target: Aminopeptidase N (Plasmodium falciparum (isolate 3D7)) (UniProt O96935)
Sequence (O96935 whole entry, looked up): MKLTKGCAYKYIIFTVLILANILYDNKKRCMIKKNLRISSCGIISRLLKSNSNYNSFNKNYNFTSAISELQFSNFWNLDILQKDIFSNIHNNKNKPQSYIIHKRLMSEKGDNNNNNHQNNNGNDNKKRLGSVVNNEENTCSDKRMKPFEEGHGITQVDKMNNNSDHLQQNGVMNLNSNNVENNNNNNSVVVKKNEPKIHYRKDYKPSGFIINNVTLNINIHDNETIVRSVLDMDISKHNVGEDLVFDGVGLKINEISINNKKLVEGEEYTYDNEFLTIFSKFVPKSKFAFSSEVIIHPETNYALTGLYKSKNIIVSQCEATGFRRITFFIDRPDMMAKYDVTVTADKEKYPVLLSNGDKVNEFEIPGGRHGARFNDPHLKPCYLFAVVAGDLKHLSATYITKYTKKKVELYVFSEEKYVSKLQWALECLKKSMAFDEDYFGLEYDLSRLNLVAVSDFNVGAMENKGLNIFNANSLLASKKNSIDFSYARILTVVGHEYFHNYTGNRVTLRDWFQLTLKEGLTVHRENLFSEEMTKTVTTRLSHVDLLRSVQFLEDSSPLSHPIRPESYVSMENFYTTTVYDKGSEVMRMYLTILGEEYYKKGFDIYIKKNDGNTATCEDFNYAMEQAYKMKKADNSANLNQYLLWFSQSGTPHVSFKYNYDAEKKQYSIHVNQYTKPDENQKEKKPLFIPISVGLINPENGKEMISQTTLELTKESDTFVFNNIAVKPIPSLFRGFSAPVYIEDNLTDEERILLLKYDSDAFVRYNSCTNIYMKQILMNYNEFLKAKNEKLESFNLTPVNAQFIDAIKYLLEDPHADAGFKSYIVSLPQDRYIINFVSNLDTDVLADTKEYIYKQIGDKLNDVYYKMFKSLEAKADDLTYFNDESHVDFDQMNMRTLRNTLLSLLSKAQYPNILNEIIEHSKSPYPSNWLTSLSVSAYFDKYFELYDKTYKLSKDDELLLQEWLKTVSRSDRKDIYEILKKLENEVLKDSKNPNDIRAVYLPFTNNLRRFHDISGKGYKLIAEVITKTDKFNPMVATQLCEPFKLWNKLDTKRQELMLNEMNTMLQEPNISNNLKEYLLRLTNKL
Experiment: P. falciparum M1AAP inhibitors, biochemical, fluorogenic H-Leu-NHMec substrate, 1536-well (AID 1445);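 further: plate controls were DMSO full reaction for no effect and no enzyme background for full effect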
Conditions: recombinant M1AAP, H-Leu-NHMec fluorogenic kinetic assay; at 30 µM, hits give high values unless noted

SMILES | inhibition
CCC(C)N1C(=O)/C(=C/c2c(NCCCOC(C)C)nc3c(C)cccn3c2=O)SC1=S (stereo not drawn) | 10.2%
CCOC(=O)Cc1nnc(NC(=O)C(CC)Sc2nc(C)cc(=O)[nH]2)s1 (stereo not drawn) | 11%
O=C1CS/C(=C/C(=O)c2ccccc2)N1 | 25.3% (active)
CC(=O)Nc1ccc(NC(=O)C2CCCN2C(=O)Nc2ccc(F)c([N+](=O)[O-])c2)cc1 (stereo not drawn) | 2.21%
O=C(N/N=C\c1cccnc1)C1c2ccccc2Oc2ccccc21 | 3.5%
CCOC(=O)C1=NN(c2ccccc2)C2=NC(C)=C(C(=O)OC)C(c3ccc(C)cc3)N12 (stereo not drawn) | 8.08%
O=S(=O)(c1ccccc1)c1nc(NCc2ccccc2)sc1Cl | 3.65%
C(=N\Nc1nc2ccccc2[nH]1)/c1ccncc1 | 5.02%
CCOC(=O)c1[nH]c2ccc(OC)cc2c1NC(=O)c1cccc(OC)c1 | 3.82%
COc1ccc(C(=O)NNC(=O)CSc2nnc(-c3cccnc3)n2C)cc1 | 10.3%
CCOc1cc(C(N)=O)cc(Br)c1OC | -3.95%
COC(=O)CSc1nnc(-c2ccc(NS(=O)(=O)c3ccccc3)cc2)o1 | 7.24%
CC(C)CN(CCOc1cccc(N2C(=O)C3=C(CCCC3)C2=O)c1)CC(C)C | 3.32%
CC(=O)Nc1ccc(-c2ccccc2)s1 | 25.4% (active)
C/C(=N\NC(=O)c1ccc(-c2ccccc2)cc1)C1C(=O)c2ccccc2C1=O | -1.49%
O=C(c1cccnc1)N1CCN(c2ccc([N+](=O)[O-])cc2Cl)CC1 | 7.28%
OC[C@H]1O[C@@H](n2cnc3c(Nc4ccccc4)ncnc32)[C@H](O)[C@@H]1O | 0.67%
O=C(CSc1nc2ccccc2nc1SCC(=O)N1CCCCC1)N1CCCCC1 | 42.7% (active)
Cc1ccc2c(c1)-c1c(cnn1CC(=O)NC(C)CCc1ccco1)CO2 (stereo not drawn) | 25.2% (active)
Cc1ccc(OCC(=O)NNC(=O)C(=O)NC(C)(C)C)cc1 | 13.2%
O=C1NC(=O)/C(=C/c2ccccc2OCc2ccccc2)S1 | 19.3%
CC(=O)Nc1cccc(C(=O)Nc2ccccc2C(=O)O)c1 | -0.69%
CC(=O)NN1C(=O)c2ccccc2NC1c1ccoc1 (stereo not drawn) | 4.92%
COc1ccc(C2OC(=O)C(C)(C)C(=O)C2(C)C)cc1OC (stereo not drawn) | -0.38%

SMILES | inhibition
CCOc1ccccc1Nc1nnc(SCC(=O)Nc2ccc3[nH]c(=O)[nH]c3c2)s1 | 1.06%
CCOc1ccc(S(=O)(=O)N2CCOCC2)cc1[N+](=O)[O-] | 1.27%
COc1ccc(N=CC2=C(O)CC(C)(C)CC2=O)cc1 | 13.6%
O=C(/C=C/c1cccc(Br)c1)N1CCN(c2ccccn2)CC1 | 12.4%
CSc1nnc(C)c(=O)n1COC(=O)COc1ccccc1 | 0.02%
CC1(C)CC(=O)c2cc(OCC(=O)NCCN3CCCc4ccccc43)ccc2O1 | 6.69%
NS(=O)(=O)c1ccc(N/C=C\C(=O)c2ccncc2)cc1 | 13%
Cc1ccc(Cn2c(SCCN3CCOCC3)nc3c2c(=O)n(C)c(=O)n3C)cc1 | 23.8% (active)
O=c1c2ccccc2nc(SCc2cn3ccsc3n2)n1-c1ccccc1 | 14.2%
Cc1nc2ccccc2c2oc(C(=O)N3CCC(N4CCCCC4)CC3)cc12 | -1.44%
COc1ccc(N/N=C(\C=N\O)C(=O)c2ccc(OC)cc2)cc1 | 24.1% (active)
c1ccc(SCc2nc(-c3cccnc3)no2)cc1 | 2.83%
S=C(NCCCn1ccnc1)NC1CCCCC1 | 6.56%
O=C(NCc1ccco1)c1nn2c(C(F)(F)F)cc(-c3cccs3)nc2c1Br | 15.8%
O=C(NCc1cccnc1)c1cc([N+](=O)[O-])ccc1N1CCOCC1 | 4.23%
C/C(=N/NC(=O)CN1CCN(S(=O)(=O)c2ccc(Br)cc2)CC1)c1ccco1 | 3.47%
Cc1ccc(CN2CCN(C(=O)C3CCCO3)CC2)cc1 (stereo not drawn) | -1.62%
Cc1oc(-c2cccs2)nc1CN1CC[C@@](O)(c2ccccc2)[C@H]2CCCC[C@@H]21 | 4.34%
CCC(C)(C)C1CCc2c(sc(NC(=O)c3cccs3)c2C(N)=O)C1 (stereo not drawn) | -0.66%
CCOc1cc(/C=C2\SC(=O)N(CC(=O)Nc3ccccc3F)C2=O)cc([N+](=O)[O-])c1O | 13.2%
Cc1ccc(S(=O)(=O)Nc2cc(-c3ccc(Cl)cc3)nn2C)cc1 | 4.66%
CC(=NCc1ccncc1)C1=C(O)c2ccccc2C1=O | 23.6% (active)
Cc1ccc(C(=O)Nc2ccccc2C(=O)O)cc1NC(=O)COc1c(C)cccc1C | 4.7%
CCO[C@H]1OC(C(=O)N2CCOCC2)=C[C@@H](c2ccc(Br)cc2)[C@@H]1CCCO | -2.33%
